Data: PubChem BioAssay (NCI)
Compounds without any hit were thinned out: in the full panel of roughly 83,000, 20% have a hit.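 Assay: single dose, 48 h. Readout: percent growth (0 = no net growth; negative = cell death). Active: <10.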 A number with no mark means an inactive call. The source made the active and inactive calls.

The compounds below were run on HL-60(TB) leukemia (assay: NCI-60 one-dose screen, 48 h (100 = growth as untreated, 0 = no growth, -100 = all killed)). Conditions: 10 µM unless noted.
Compound `CC(C)c1ccc(C(=O)OCCCl)cc1` has a growth of 85.5%.
For `C=C(C)[C@@H]1CC[C@]2(C(=O)OCCOCCOCC[P+](c3ccccc3)(c3ccccc3)c3ccccc3)CC[C@]3(C)[C@H](CC[C@@H]4[C@@]5(C)CC[C@H](OC(C)=O)C(C)(C)[C@@H]5CC[C@]43C)[C@@H]12`, the growth was -62.3% (active).
`CN(C)c1ccc(-c2ccc(-c3ccc(C(=N)N)c(F)c3)s2)cc1` was tested, and the growth was -46.1% (active).
`CC(=O)OCC(OC(C)=O)C(OC(C)=O)C(OC(C)=O)C(OC(C)=O)C(/C=N/Nc1ccccc1)=N/Nc1ccccc1` (configuration not stated) showed a growth of 59.4%.
Compound `O=C(/C(=C/c1ccc([N+](=O)[O-])cc1)SCc1ccc(F)cc1)c1ccc(F)cc1` has a growth of 68.8%.
In the case of `COc1cccc(-c2cc(-c3cc4ccccc4oc3=O)nc(N)n2)c1`, the growth is reported as 101%.
`Cc1ccc2c(c1)C(=O)c1c-2c(OCCCN(C)C)nc2ccccc12` was tested, and the growth was 35%.
In the case of `O=C1/C=C/[C@@H](O)[C@@H]2C[C@@H](O)C[C@H]2/C=C/CCC[C@H](CCc2ccccc2)O1`, the growth is reported as 3.95% (active).
Compound `C#Cc1cccc(NC(=O)c2ccc(NC(=O)C=C)cc2)c1` has a growth of 80.6% [8.25 µM].
In the case of `OCCOc1ccc(-c2cc(-c3ccccn3)nc(-c3ccccn3)c2)cc1`, the growth is reported as -36.1% (active).
`CCCCCCCCOC(=O)CC[C@@H](C)[C@H]1CC[C@H]2[C@@H]3[C@H](OC(=O)CCN)C[C@@H]4C[C@H](OC(=O)CCN)CC[C@]4(C)[C@H]3C[C@H](OC(=O)CCN)[C@]12C` gave a growth of 43.7%.
For `O=C(O)c1ccc(Nc2ncc3c(n2)-c2ccc(Cl)cc2C(c2c(F)cccc2F)=NC3)cc1`, the growth was 22.6%.
